Records with an inconclusive call do not appear. Values without a mark were called inactive. The source made the active and inactive calls. Calls come from the whole dose curve; as a rule, active = well fitted cell-killing curve with a large enough effect in the repeat runs; inconclusive = weak or mixed curves, or effect the other way; inactive = no such curve, though single readings can be large or run the other way.
test: qHTS assay to identify small molecule agonists of the estrogen receptor alpha (ER-alpha) signaling pathway in the presence of an antagonist - cell viability counter screen (AID 1259386); settings: VM7Luc4E2 viability, CellTiter-Fluor fluorescence, 22 h; series mostly up to 92.4 µM; activity change, negative = cytotoxicity: at the top concentration;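 note: cells exposed to compounds for 22 h at 37 °C before the viability read; nearly all actives have a fitted effect of over 30% in size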
From the text: National Center for Advancing Translational Sciences [NCATS]
NIH Chemical Genomics Center [NCGC]
U.S. Environmental Protection Agency [EPA]
National Institutes of Environmental Health Sciences [NIEHS]
National Toxicology Program [NTP]
U.S. Food and Drug Administration [FDA]
Estrogen receptor (ER), a member of nuclear hormone receptor plays an important role in development, metabolic homeostasis and reproduction. Two subtypes of ER, ER-alpha and ER-beta, have similar expression patterns with some uniqueness in both types. Endocrine disrupting chemicals (EDCs) and their interactions with steroid hormone receptors like ER causes disruption of normal endocrine function. Therefore, it is important to understand the effect of environmental chemicals in ER signaling pathway. For identifying ER agonists, VM7Luc4E2 cell line has been used in the current assay.
VM7Luc4E2 cell line (provided by Denison MS, University of California) endogenously expresses full-length ER-alpha and is stably transfected with a plasmid containing four estrogen responsive elements (ERE) upstream of a luciferase reporter gene. This current screening for measuring luciferase reporter gene activity using VM7Luc4E2 cells against Tox21 10K library collection is a confirmation study on agonist mode screening in presence of ER-antagonist (ICI-182,780) at 10.0nM final concentration. The cytotoxicity of the compounds was tested in parallel by measuring the cell viability using CellTiter-Fluor assay system (Promega, Madison, WI) in the same wells.
Tox21 Assay Protocol Summary:
VM7Luc4E2 cells were cultured in phenol red free assay medium containing 10% charcoal stripped FBS for 5 days prior to the assay. The cells were dispensed at 4,000 cells in 4uL of assay medium per well into white wall/solid-bottom 1536-well plates (Corning Life Sciences, Corning, NY) using a Multidrop Combi (Thermo Fisher Scientific Inc., Waltham, MA) dispenser. After the assay plates were incubated at 37C and 5% CO2 for 24hr, 1uL of 10.0nM (final concentration) ICI-182,780 or assay buffer was added using two separate tips of Flying Reagent Dispenser (FRD, Aurora Discovery, San Diego, CA). Then 23nL of compounds dissolved in DMSO at 15 concentrations and positive controls or DMSO only was transferred to the assay plates by a Pintool station (Wako, San Diego, CA). The assay plates were incubated at 37C and 5% CO2 for 22hr. After 21hr incubation at 37C, 1uL/well CellTiter-Fluor reagent (Promega Corporation, Madison, WI) was added to each well using FRD and after 1hr incubation at 37C and 5% CO2, the fluorescence signal was measured on ViewLux plate reader (PerkinElmer, Shelton, CT).
% is set by controls: 0 for no effect and ±100 for the full control effect.

SMILES | activity change, negative = cytotoxicity | Potency
CS(=O)(=O)Cl | 0.752% | 
CN1C(=O)COc2c(C(=O)NC3CN4CCC3CC4)cc(Cl)cc21 (stereo not given) | -3.44% [at 42.5 µM] | 
C=CCCC#N | 0.709% | 
CC[C@@H](CO)NC(=O)[C@@H]1C=C2c3cccc4c3c(cn4C)C[C@H]2N(C)C1 | 1.76% [at 42.5 µM] | 
C#CCOC(=O)/C=C(C)/C=C/CC(C)CCCC(C)C (stereo not given) | 0.826% | 
C[C@]12C=CC(=O)C=C1CC[C@@H]1[C@@H]2CC[C@@]2(C)[C@H]1CC[C@]2(C)O | 4.51% [at 42.5 µM] | 
O=S1(=O)OCCO1 | -0.326% | 
BrCc1ccc(Br)cc1 | -0.675% | 
O=C(Cl)CCl | 1.81% | 
ClCCN1CCCC1 | 0.656% [at 42.5 µM] | 
CC1=C2[C@H]3OC(=O)[C@@H](C)[C@@H]3CC[C@@]2(C)C=CC1=O | -1.97% [at 42.5 µM] | 
CC(C)(C)C(=O)C(Cl)Cl | 3.43% | 
BrCC1CO1 (stereo not given) | 0.261% | 
C=CC1(C)OC(=O)N(c2cc(Cl)cc(Cl)c2)C1=O (stereo not given) |  | inactive
CCC(CC)(CNC(=O)CCCO)c1cccc(OC)c1 | -0.064% [at 42.5 µM] | 
CC(C)[C@]12CC(=O)[C@H](C)[C@H]1C2 | -14.3% | 
CNC(=O)O/N=C(/CSC)C(C)(C)C | 0.337% | 
Clc1cc2c(cc1Cl)Oc1cc(Cl)c(Cl)cc1O2 | 0.532% [at 0.349 µM] | 
COP(=O)(O)OC | 1.68% | 
N[C@@H]1C[C@H]1c1ccccc1 | -1.81% [at 42.5 µM] | 

SMILES | activity change, negative = cytotoxicity | Potency
c1ccc2c(c1)CCNC2 | -7.07% | 
CC(C)NCC(O)c1ccc([N+](=O)[O-])cc1 (stereo not given) | -6.9% [at 42.5 µM] | 
CC(=NC#N)N(C)Cc1ccc(Cl)nc1 | 3.8% | 
CCNc1nc(Cl)nc(NC(C)(C)C)n1 | 10.7% | 
c1cncc([C@@H]2CCCCN2)c1 | -0.229% | 
C/C=C/CC#N | 1.37% | 
O=C(O)c1c(Cl)ccc2cc(Cl)cnc12 | 0.987% | 
CCN1CCCC1CNC(=O)C(O)(c1ccccc1)c1ccccc1 (stereo not given) | -2.69% [at 42.5 µM] | 
CC(C)(C1CCC(O)CC1)C1CCC(O)CC1 (stereo not given) | 2.05% | 
O=C(Cl)/C=C/C(=O)Cl | -0.27% | 
CC(C)(C)NC[C@H](O)c1ccc(O)cc1Cl | 2.93% [at 42.5 µM] | 
Cc1cc(OC(=O)N(C)C)nn1C(=O)N(C)C | 0.565% | 
CCOC(=O)NC(C)(C)Cc1ccc(Cl)cc1 | 0.562% [at 42.5 µM] | 
O=c1[nH]c2ccccc2o1 | 2.58% | 
CN=CNc1ccc(C)cc1C | 0.696% | 
CCOP(=O)(CN(CCO)CCO)OCC | 0.945% | 
CC(C)C(C)(N)C#N (stereo not given) | 3.85% | 
C=CCN1CC[C@]23CCCC[C@H]2[C@H]1Cc1ccc(O)cc13 | -5.18% [at 42.5 µM] | 
CN(CCO)CCO | 2.62% | 
CCC(=O)c1ccc(Cl)cc1 | -0.558% | 

— PubChem BioAssay (Tox21)
